Assay in all cases: NCI-60 one-dose screen, 48 h (100 = growth as untreated, 0 = no growth, -100 = all killed)
Common to all, as to conditions: 10 µM unless noted

The subject of assay [1] is SK-MEL-2 melanoma.
For assay [2], the system named is EKVX NSCLC.
For assay [3], the system named is SN12C renal.
For assay [4], the system named is UO-31 renal.
Assay [5] deals with TK-10 renal.
The subject of assay [6] is ACHN renal.
Assay [7] relates to CAKI-1 renal.
Assay [8] relates to A498 renal.
The test system of assay [9] is CCRF-CEM leukemia.
In assay [10] the test system is MOLT-4 leukemia.

SMILES strings stand for the structures. The panel holds about 83,000 compounds, 20% with a hit somewhere; the sample as a whole holds those more often.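 Note: values are percent growth. 100 is the growth of untreated cells, values between 100 and 0 indicate rising inhibition; between -100 and 0 indicates cell death.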 Values without a mark were called inactive. Activity calls are given as the source filed them. How the source made its calls: active means growth percent below 10; inactive means the rest.

Consider `O=C(/C=C/c1ccc(Cl)c(Cl)c1)Nc1ncc(Cc2ccc(Cl)c(Cl)c2)s1`, for which the growth is 79.2% in [1]; 69.8% in assay [2]; 83.7% in assay [3]; 63.5% in [4]; 95.8% in [5]; 42.6% in [6]. Also, the growth was 53.9% in [7], 99.8% in assay [8], 71.3% in [9] and 54.8% in assay [10].

On to `O=C(/C=C/c1cc(Cl)ccc1Cl)Nc1ncc(Cc2ccc(Cl)cc2)s1`, for which the growth in assay [1] was 24.4%; in assay [2], 30.2%; in assay [3] it was 9.91% (active); in assay [4], 19.3%; in assay [5] it was 34.1%; in assay [6] it was 3.59% (active). Also, the growth in assay [7] is 2.37% (active); in assay [8], -32.8% (active); in assay [9], 11.1%; in assay [10], 15.2%.

For the compound `CC[C@]12C=CCN3CC[C@]4(C(=C(C(=O)OC)C1)Nc1cc5c(cc14)[C@@H]1[C@H](O5)[C@@H](O)[C@@]4(CC)CC(C(=O)OC)=C5Nc6cc(O)ccc6[C@@]56CCN1C46)C32` (stereo not given in full), the growth was 16.1% in assay [1]; 16.3% in assay [2]; 13.8% in [3]; 4.9% (active) in assay [4]; -9.16% (active) in assay [5]; -14.3% (active) in assay [6]. In addition, the growth is -7.67% (active) in [7], -71.8% (active) in assay [8], 6.81% (active) in assay [9] and 8.51% (active) in assay [10].

With `COc1ccc2c(c1)c(-c1nc(N)nnc1-c1c[nH]c3ccccc13)cn2C`, the growth was 52.6% in assay [1]; 43.9% in assay [2]; 53.6% in assay [3]; 50.9% in assay [4]; 92.8% in assay [5]; 44.7% in assay [6]. The growth in assay [7] is 31.1%; in [8] it was 4.9% (active); in [9], 28.7%; in assay [10], 25.5%.

For the compound `COc1cc(C(=O)c2cc(C(C)=O)c3c(C)cccn23)cc(OC)c1OC`, the growth is 98.9% in assay [1]; 99% in assay [2]; 80.9% in [3]; 75.6% in [4]; 108% in assay [5]; 97.9% in assay [6]. In addition, the growth in assay [7] is 84.5%; in assay [8], -10.4% (active); in [9], 96.1%; in assay [10], 92.5%.

In the case of `Nc1ncc(-c2ccc3ncnc(NCc4ccccc4)c3c2)cn1`, the growth in assay [1] is 71%; in assay [2] it was 23.5%; in assay [3], 29.5%; in [4] it was 15.1%; in assay [5] it was -7.11% (active); in [6], 25.2%. The growth is 17.4% in assay [7], 22.4% in assay [8], 42.3% in [9] and 17.7% in assay [10].

Take `C#C[C@]1(O)CC[C@H]2[C@@H]3CC=C4c5sc(Nc6cc(C)cc(C)c6)nc5CC[C@]4(C)[C@H]3CC[C@@]21C`: the growth in [1] was 14%; in assay [2], -3.54% (active); in assay [3], 51.4%; in assay [4], 8.23% (active); in assay [5], 62.8%; in assay [6], 34.3%. Further, the growth was 11% in assay [7], -3.87% (active) in assay [8], 10.7% in [9] and 0.923% (active) in [10].

Turning to `CCN(CC)CCOc1ccc(C(=C(C)Cc2ccc(OC)cc2)c2ccc(OCCN(CC)CC)cc2)cc1`, the growth in assay [1] is 116%; in assay [2], 84%; in assay [3], 86.1%; in assay [4] it was 68.3%; in assay [5], 111%; in assay [6] it was 46.7%. The growth in assay [7] was 69.8%; in [8], 85.7%; in assay [9] it was 3.83% (active); in [10], 3.61% (active).

For the compound `CNC(=O)c1cc(-c2ccc(NC(=S)Nc3cccc(C(F)(F)F)c3)cc2)nc2cccnc12`, the growth was 103% in [1]; 98.1% in [2]; 97.3% in assay [3]; 81.8% in assay [4]; 102% in [5]; 94.8% in [6]. Besides, the growth in [7] was 91.3%; in assay [8], 88.8%; in assay [9], 88%; in assay [10] it was 117%.

Take `COc1cc2cc(Oc3ccc(NC(=O)Nc4ccc(F)c(C(F)(F)F)c4)cc3)c(C)nc2cc1OCCN(C)C`: the growth was 115% in assay [1]; 97.6% in assay [2]; 96.4% in assay [3]; 86.6% in [4]; 106% in assay [5]; 106% in assay [6]. Further, the growth was 85.1% in [7], 93.6% in assay [8], 15.8% in assay [9] and 89.5% in [10].

In the case of `Cn1cc(-c2cc3ncnc(Nc4ccc(NC(=O)Nc5cc(C(C)(C)C)on5)cc4)c3s2)cn1`, the growth is -9.06% (active) in assay [1]; 48.2% in assay [2]; 18.8% in assay [3]; 41.7% in assay [4]; 62.5% in assay [5]; 27.1% in [6]. Further, the growth in assay [7] is 14.5%; in [8] it was 16.4%; in assay [9] it was 22.2%; in assay [10], 14.3%.

In the case of `Cc1ccc(S(=O)(=O)NCCCNc2nccc(-c3[nH]c(-c4ccccc4)nc3-c3ccc(F)c(O)c3)n2)cc1`, the growth is 24.8% in assay [1]; 94.9% in assay [2]; 99.2% in assay [3]; 115% in assay [4]; 134% in assay [5]; 85.8% in assay [6]. For the same compound, the growth in [7] was 90.7%; in assay [8] it was 76.3%; in assay [9] it was 39.7%; in assay [10], 39.2%.

In the case of `O=C(CSc1nnc(-c2ccc(Cl)cc2)n1-c1ccccc1)Nc1cccc(F)c1`, the growth in assay [1] was 88.4%; in assay [2], 42.2%; in assay [3] it was 13.7%; in [4], -15.2% (active); in assay [5], -14.7% (active); in [6], -31.8% (active). For the same compound, the growth in assay [7] is 14.1%; in [8], 57.9%; in [9], 91.3%; in assay [10] it was 85.8%.

As to `O=C(CCCCCCNC(=O)C(O)(O)C(F)(F)F)Nc1ncc(-c2ccccc2)s1`, the growth in [1] was -23.3% (active); in assay [2] it was 20.8%; in assay [3], 2.31% (active); in assay [4], -27.9% (active); in assay [5], -10.3% (active); in [6], -53.1% (active). Besides, the growth is -40.4% (active) in [7], -41.8% (active) in assay [8], 22.5% in [9] and 5.09% (active) in [10].

As to `N#C/C(=C\c1ccc(-c2ccc(Cl)cc2)o1)C(=O)Nc1ncc(Cc2ccc(Br)cc2)s1`, the growth in assay [1] is 83.1%; in assay [2], 19.6%; in assay [3] it was -29.9% (active); in assay [4], 52.9%; in [5] it was -35.6% (active); in assay [6] it was -34.6% (active). The growth was -7.28% (active) in [7], -25.5% (active) in [8], 34.8% in assay [9] and 55.8% in assay [10].

For the compound `COc1ccc(-c2cc(-c3ccc(N(C)C)cc3)n3c(n2)nc2ccccc23)cc1`, the growth in [1] was -3.8% (active); in [2], 56.5%; in [3] it was 64.7%; in assay [4], 35.2%; in assay [5], 40.9%; in [6], 63.7%. The growth is 61.2% in assay [7], 51.8% in [8], 24% in [9] and 13.8% in assay [10].

Turning to `COc1ccc(NC(=O)CCCCCCNC(=O)C(O)(O)C(F)(F)F)cc1`, the growth in assay [1] is 12.7%; in assay [2], 61.7%; in [3], 59.9%; in assay [4], 37.7%; in assay [5] it was 6.59% (active); in assay [6] it was 20.2%. Further, the growth in assay [7] was 26%; in assay [8] it was 41.8%; in assay [9] it was 26.2%; in assay [10], 21%.

Regarding `O=C(CCCCCCN1CC(=O)N2[C@@H](c3ccc(Cl)s3)c3[nH]c4ccccc4c3C[C@H]2C1=O)NO`, the growth was 59.9% in [1]; 49.1% in assay [2]; 72.7% in assay [3]; 57.8% in [4]; 43.4% in assay [5]; 66.8% in assay [6]. The growth is 48.8% in assay [7], 72.8% in assay [8], 16.7% in assay [9] and 11.2% in assay [10].

Take `CN1CC[C@@H]2[C@@]3(C)CC[C@H](O)C(C)(C)[C@@H]3CC[C@@]2(C)[C@]2(C)CC[C@@]3(CO)CCC(C)(C)C[C@@H]3C12` (stereo not given in full): the growth in [1] is 102%; in [2] it was 100%; in [3] it was 91.9%; in assay [4] it was 68.2%; in assay [5], 117%; in assay [6], 99.8%. For the same compound, the growth was 84.1% in assay [7], 97.1% in [8], 76.2% in assay [9] and 75.4% in assay [10].

As for `Clc1ccc2c(N/N=C/c3c[nH]c4ccccc34)ccnc2c1`, the growth in assay [1] is -82.2% (active); in assay [2], -79.3% (active); in assay [3] it was -77.2% (active); in assay [4], -95.1% (active); in assay [5], -91.9% (active); in [6] it was -98.1% (active). In addition, the growth in [7] was -97.5% (active); in assay [8], -93.6% (active); in assay [9], -10% (active); in assay [10] it was -48.5% (active).

On to `NC(=O)n1c(=O)n(-c2cccc(C(F)(F)F)c2)c(=O)c2cc(-c3ccc(F)cc3F)ccc21`, for which the growth was -20.1% (active) in assay [1]; -0.656% (active) in assay [2]; 1.52% (active) in assay [3]; 4.54% (active) in assay [4]; 8.59% (active) in assay [5]; -3.85% (active) in [6]. The growth in assay [7] is -21.6% (active); in [8], -26.4% (active); in assay [9], 9.98% (active); in [10], 0.274% (active).

For the compound `Cc1ccc2c(n1)C(=O)C(Cl)=C(Nc1ccc(C)c(C)c1)C2=O`, the growth in assay [1] was 40%; in assay [2] it was 52.6%; in assay [3], 0.141% (active); in assay [4] it was 44%; in assay [5] it was 140%; in [6], 57%. The growth in [7] was 90%; in assay [8], 71.8%; in [9], 30.8%; in [10] it was 60.1%.

For the compound `COc1cccc2c1C=CC1(O2)Oc2cccc(OC)c2C=C1C` (stereo not given), the growth is 57.7% in assay [1]; 47.7% in assay [2]; 49% in [3]; 47% in assay [4]; 103% in assay [5]; 40.4% in assay [6]. Also, the growth in assay [7] is 29.2%; in assay [8], 5.37% (active); in [9], 10.1%; in assay [10], 11.7%.

For the compound `Clc1ccc2[nH]cc(-c3cncn3CCc3ccc4c(c3)OCO4)c2c1`, the growth was 86.4% in assay [1]; 48% in [2]; 77% in assay [3]; 51.9% in assay [4]; 96.9% in assay [5]; 78.4% in assay [6]. In addition, the growth is 35.6% in assay [7], 56.3% in assay [8], 64.2% in assay [9] and 60.4% in [10].

As to `Cc1ccc2c(n1)C(=O)C(Cl)=C(Nc1cccc(C)c1C)C2=O`, the growth in assay [1] is -42% (active); in [2] it was 31.2%; in assay [3], -73.4% (active); in [4], -22.8% (active); in assay [5] it was 142%; in [6], -25.5% (active). The growth in assay [7] is 56.5%; in assay [8], 64%; in assay [9], 2.35% (active); in [10], -10.3% (active).

Turning to `COc1ccc(NC2=C(Br)C(=O)C(C)=C(C)C2=O)cc1OC`, the growth in assay [1] is 106%; in assay [2], 80.8%; in assay [3] it was 100%; in assay [4] it was 83.5%; in assay [5], 165%; in [6], 99.7%. Also, the growth is 99.1% in [7], 95% in assay [8], -27.9% (active) in [9] and -41.6% (active) in assay [10].

Source of the values: PubChem BioAssay (NCI).
